Source: PubChem BioAssay AID1159580 (chemical genetic matrix, 2015)
Hit rate of the full screen: of about 5,500 compounds, about 2,000 (36%) were called active. About 18% were inconclusive and are not listed. Cut-off read from the data, not from the text of the source: active = normalized growth mostly below about 0.91 (no sharp cut-off); inconclusive = no clear call, values can overlap the other calls; inactive = mostly above about 0.92. Some of the results follow.

Assay: chemical genetic growth profiling, strain panel (AID 1159580);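 note: tested at 20 µM; growth read once vehicle control cultures reached saturation at 30 °C; 1 = growth at the plate median or of vehicle wells; lower values mean less growth of the strain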
Details: growth OD

Measured: normalized growth

COC1=CC(=O)C[C@@H](C)[C@]12Oc1c(Cl)c(OC)cc(OC)c1C2=O
inactive: S. cerevisiae deletion strains, locus YJR075W, strain HOC1, stronger effect = lower value 1.03 | S. cerevisiae deletion strains, locus YKL009W, strain mrt4, stronger effect = lower value 1 | S. cerevisiae deletion strains, locus YKL068W, stronger effect = lower value 0.986 | S. cerevisiae deletion strains, locus YKL085W, strain MDH1 (second series), stronger effect = lower value 0.989 | S. cerevisiae deletion strains, locus YKL085W, strain MDH1, stronger effect = lower value 0.989 | S. cerevisiae deletion strains, locus YKL160W, strain elf1, stronger effect = lower value 1.02 | S. cerevisiae deletion strains, locus YKL190W, strain CNB1, stronger effect = lower value 1 | S. cerevisiae deletion strains, locus YKR001C, strain vps1, stronger effect = lower value 0.995 | S. cerevisiae deletion strains, locus YKR026C, strain gcn3, stronger effect = lower value 0.979 | S. cerevisiae deletion strains, locus YKR091W, strain srl3, stronger effect = lower value 0.989 | S. cerevisiae deletion strains, locus YLL001W, strain dnm1, stronger effect = lower value 0.984 | S. cerevisiae deletion strains, locus YLL026W, stronger effect = lower value 0.984 | S. cerevisiae deletion strains, locus YLL041C, strain sdh2, stronger effect = lower value 0.996 | S. cerevisiae deletion strains, locus YLR027C, strain aat2, stronger effect = lower value 0.993 | S. cerevisiae deletion strains, locus YLR039C, strain RIC1, stronger effect = lower value 0.983 | S. cerevisiae deletion strains, locus YLR058C, strain SHM2, stronger effect = lower value 0.996 | S. cerevisiae deletion strains, locus YLR102C, strain apc9, stronger effect = lower value 1 | S. cerevisiae deletion strains, locus YLR113W, strain HOG1, stronger effect = lower value 1 | S. cerevisiae deletion strains, locus YLR221C, strain rsa3, stronger effect = lower value 0.956 | S. cerevisiae deletion strains, locus YLR258W, strain gsy2, stronger effect = lower value 0.982 | S. cerevisiae deletion strains, locus YLR262C, strain YPT6 (second series), stronger effect = lower value 0.967 | S. cerevisiae deletion strains, locus YLR262C, strain YPT6, stronger effect = lower value 0.936 | S. cerevisiae deletion strains, locus YLR268W, strain sec22, stronger effect = lower value 0.994 | S. cerevisiae deletion strains, locus YLR320W, strain mms22, stronger effect = lower value 0.982 | S. cerevisiae deletion strains, locus YLR330W, strain CHS5, stronger effect = lower value 0.994 | S. cerevisiae deletion strains, locus YLR342W, strain FKS1 (second series), stronger effect = lower value 0.979 | S. cerevisiae deletion strains, locus YLR342W, strain FKS1, stronger effect = lower value 0.972 | S. cerevisiae deletion strains, locus YLR357W, strain rsc2, stronger effect = lower value 1.01 | S. cerevisiae deletion strains, locus YLR370C, strain arc18, stronger effect = lower value 0.943 | S. cerevisiae deletion strains, locus YLR371W, strain rom2, stronger effect = lower value 0.987 | S. cerevisiae deletion strains, locus YLR384C, strain iki3, stronger effect = lower value 0.993 | S. cerevisiae deletion strains, locus YLR418C, strain cdc73, stronger effect = lower value 0.987 | S. cerevisiae deletion strains, locus YML016C, strain PPZ1, stronger effect = lower value 0.991 | S. cerevisiae deletion strains, locus YML032C, strain rad52, stronger effect = lower value 0.986 | S. cerevisiae deletion strains, locus YML120C, strain ndi1, stronger effect = lower value 0.951 | S. cerevisiae deletion strains, locus YML124C, strain tub3, stronger effect = lower value 0.99 | S. cerevisiae deletion strains, locus YMR058W, strain fet3, stronger effect = lower value 0.999 | S. cerevisiae deletion strains, locus YMR078C, strain ctf18, stronger effect = lower value 0.987 | S. cerevisiae deletion strains, locus YMR125W, strain sto1, stronger effect = lower value 0.988 | S. cerevisiae deletion strains, locus YMR129W, stronger effect = lower value 0.983 | S. cerevisiae deletion strains, locus YMR205C, strain PFK2, stronger effect = lower value 1.01 | S. cerevisiae deletion strains, locus YMR223W, strain ubp8, stronger effect = lower value 0.988 | S. cerevisiae deletion strains, locus YMR231W, strain pep5, stronger effect = lower value 0.991 | S. cerevisiae deletion strains, locus YMR263W, strain SAP30, stronger effect = lower value 1.01 | S. cerevisiae deletion strains, locus YMR307W, strain GAS1, stronger effect = lower value 0.847 | S. cerevisiae deletion strains, locus YNL067W, strain RPL9B, stronger effect = lower value 1.04 | S. cerevisiae deletion strains, locus YNL071W, strain lat1, stronger effect = lower value 0.992 | S. cerevisiae deletion strains, locus YNL128W, strain TEP1, stronger effect = lower value 1 | S. cerevisiae deletion strains, locus YNL153C, strain GIM3, stronger effect = lower value 1.04 | S. cerevisiae deletion strains, locus YNL183C, strain NPR1, stronger effect = lower value 0.958 | S. cerevisiae deletion strains, locus YNL209W, strain ssb2, stronger effect = lower value 0.984 | S. cerevisiae deletion strains, locus YNL233W, strain BNI4, stronger effect = lower value 1.06 | S. cerevisiae deletion strains, locus YNL248C, strain rpa49, stronger effect = lower value 1.05 | S. cerevisiae deletion strains, locus YNL250W, strain rad50, stronger effect = lower value 1 | S. cerevisiae deletion strains, locus YNL271C, strain bni1, stronger effect = lower value 0.99 | S. cerevisiae deletion strains, locus YNL298W, strain CLA4, stronger effect = lower value 0.995 | S. cerevisiae deletion strains, locus YNL307C, strain MCK1, stronger effect = lower value 1 | S. cerevisiae deletion strains, locus YNL322C, strain KRE1 (second series), stronger effect = lower value 0.991 | S. cerevisiae deletion strains, locus YNL322C, strain KRE1, stronger effect = lower value 1 | S. cerevisiae deletion strains, locus YNR049C, strain mso1, stronger effect = lower value 0.98 | S. cerevisiae deletion strains, locus YNR052C, strain pop2, stronger effect = lower value 0.999 | S. cerevisiae deletion strains, locus YOL006C, strain TOP1, stronger effect = lower value 1.11 | S. cerevisiae deletion strains, locus YOL012C, strain htz1 0.916 | S. cerevisiae deletion strains, locus YOL147C, strain pex11, stronger effect = lower value 0.993 | S. cerevisiae deletion strains, locus YOR001W, strain rrp6, stronger effect = lower value 0.967 | S. cerevisiae deletion strains, locus YOR061W, strain CKA2, stronger effect = lower value 0.968 | S. cerevisiae deletion strains, locus YOR069W, strain VPS5, stronger effect = lower value 0.993 | S. cerevisiae deletion strains, locus YOR070C, strain gyp1, stronger effect = lower value 0.977 | S. cerevisiae deletion strains, locus YOR080W, strain dia2, stronger effect = lower value 0.982 | S. cerevisiae deletion strains, locus YOR083W, strain WHI5, stronger effect = lower value 1.02 | S. cerevisiae deletion strains, locus YOR106W, strain vam3, stronger effect = lower value 1 | S. cerevisiae deletion strains, locus YOR136W, strain idh2, stronger effect = lower value 1 | S. cerevisiae deletion strains, locus YOR144C, strain elg1, stronger effect = lower value 0.988 | S. cerevisiae deletion strains, locus YOR184W, strain ser1, stronger effect = lower value 0.991 | S. cerevisiae deletion strains, locus YOR231W, strain MKK1, stronger effect = lower value 1.01 | S. cerevisiae deletion strains, locus YOR265W, strain rbl2, stronger effect = lower value 0.978 | S. cerevisiae deletion strains, locus YOR270C, strain vph1, stronger effect = lower value 0.952 | S. cerevisiae deletion strains, locus YOR290C, strain snf2, stronger effect = lower value 1.03 | S. cerevisiae deletion strains, locus YOR316C, strain cot1, stronger effect = lower value 0.992 | S. cerevisiae deletion strains, locus YPL051W, strain arl3, stronger effect = lower value 1.02 | S. cerevisiae deletion strains, locus YPL055C, strain LGE1, stronger effect = lower value 0.985 | S. cerevisiae deletion strains, locus YPL078C, strain atp4, stronger effect = lower value 1.03 | S. cerevisiae deletion strains, locus YPL106C, strain sse1, stronger effect = lower value 0.964 | S. cerevisiae deletion strains, locus YPL240C, strain hsp82, stronger effect = lower value 0.988 | S. cerevisiae deletion strains, locus YPL241C, strain CIN2, stronger effect = lower value 0.992 | S. cerevisiae deletion strains, locus YPL256C, strain CLN2, stronger effect = lower value 0.985 | S. cerevisiae deletion strains, locus YPR119W, strain clb2, stronger effect = lower value 0.99 | S. cerevisiae deletion strains, locus YPR141C, strain kar3, stronger effect = lower value 0.978 | S. cerevisiae deletion strains, locus YPR163C, strain tif3, stronger effect = lower value 0.98 | S. cerevisiae deletion strains, locus YPR167C, strain met16, stronger effect = lower value 0.99 | S. cerevisiae deletion strains, strain wtn01, stronger effect = lower value 0.998 | S. cerevisiae strains, strain wild type, stronger effect = lower value 0.988
